VDR inh – Inhibitors of the vitamin D receptor (VDR): qHTS | 0.93% of 400,000 active | Potency, µM, for inactives: max response, negative = inhibition, most hits filed as inhibitors | Vitamin D3 receptor (Homo sapiens), P11473 | VDR-SRC2-3 peptide fluorescence polarization, 2 h; also: % is scaled to controls: 0 for no effect and ±100 for the full control effect
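Compounds are added to VDR with labelled SRC2-3 coactivator peptide and held 2 h at room temperature. Inhibition of the VDR–peptide interaction is then read as a change in fluorescence polarization.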
BAZ2B inh – qHTS Assay for Inhibitors of BAZ2B | Bromodomain adjacent to zinc finger domain protein 2B (Homo sapiens), Q9UIF8 | 4.4% of 360,000 active | AID 504333, 2011 | AlphaScreen BAZ2B-H3K14Ac peptide displacement | Potency, µM (series often up to 114 µM), for the others: top-dose activity change, negative = inhibition, actives largely listed as inhibitors; also: % is scaled to controls: 0 for no effect and ±100 for the full control effect; nearly all actives have a fitted effect of over 60% in size
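BAZ2B 50 nM plus b-H3(5-23)K14Ac 50 nM, PBS pH 7.4/0.01% Tween-20, 30 min RT; compound added (max 110 uM), 30 min RT; streptavidin donor/Ni-chelate acceptor beads 10 ug/mL final, 20 min dark; AlphaScreen read.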
PLK1 PBD inh – qHTS for Inhibitors of PLK1-PDB (polo-like kinase 1 - polo-box domain): Primary Screen; Serine/threonine-protein kinase PLK1 (Homo sapiens), P53350; Plk1 PBD binding of FITC phosphopeptide, fluorescence polarization; Potency, µM, for inactives: max response, negative = inhibition, hits mostly inhibitors; 2.8% of 360,000 active; AID 720504, 2013; also: series mostly up to about 57 µM; % is scaled to controls: 0 for no effect and ±100 for the full control effect; nearly all actives have a fitted effect of over 65% in size
L3MBTL1 block – qHTS Assay for the Inhibitors of L3MBTL1; AlphaScreen L3MBTL1–H3K9me1 peptide binding; Potency, µM (top dose mostly 57.1 µM), for inactives: at the highest dose activity, negative = inhibition, hits mostly inhibitors; 0.66% of 230,000 active; also: % is scaled to controls: 0 for no effect and ±100 for the full control effect; nearly all actives have a fitted effect of over 60% in size
Target sequence (Q9Y468 whole entry, looked up): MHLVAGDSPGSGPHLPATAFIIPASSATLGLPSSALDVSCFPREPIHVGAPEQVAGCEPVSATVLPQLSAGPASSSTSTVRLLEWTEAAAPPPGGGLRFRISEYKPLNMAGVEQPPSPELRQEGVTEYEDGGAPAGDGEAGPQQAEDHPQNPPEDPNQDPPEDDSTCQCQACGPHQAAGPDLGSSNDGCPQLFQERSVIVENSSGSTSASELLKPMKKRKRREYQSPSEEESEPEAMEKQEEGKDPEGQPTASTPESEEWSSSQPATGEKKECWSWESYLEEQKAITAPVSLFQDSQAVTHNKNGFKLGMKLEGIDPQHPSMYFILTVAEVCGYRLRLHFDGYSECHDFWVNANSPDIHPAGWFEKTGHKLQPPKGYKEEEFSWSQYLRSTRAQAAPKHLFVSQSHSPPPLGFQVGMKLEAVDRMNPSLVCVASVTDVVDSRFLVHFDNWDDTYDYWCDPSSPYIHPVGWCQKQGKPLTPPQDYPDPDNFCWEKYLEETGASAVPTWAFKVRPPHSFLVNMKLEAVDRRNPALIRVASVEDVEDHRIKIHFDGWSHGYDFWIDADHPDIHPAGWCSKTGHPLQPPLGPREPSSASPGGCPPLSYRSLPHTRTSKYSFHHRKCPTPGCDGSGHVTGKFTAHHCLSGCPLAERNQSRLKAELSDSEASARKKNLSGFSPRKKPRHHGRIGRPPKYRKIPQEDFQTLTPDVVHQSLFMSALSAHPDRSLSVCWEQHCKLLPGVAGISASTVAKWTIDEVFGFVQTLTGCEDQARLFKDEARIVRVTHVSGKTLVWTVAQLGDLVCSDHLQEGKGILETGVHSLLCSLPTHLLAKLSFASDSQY
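Read-out is AlphaScreen signal from streptavidin donor and nickel chelate acceptor beads (10 ug/mL final each) bridging L3MBTL1 (50 nM) and biotinylated K9-monomethylated H3(1-15) peptide (75 nM), after 30 min compound exposure at room temperature.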
JMJD2A Tudor – qHTS Assay for Inhibitors of JMJD2A-Tudor Domain; AID 504339, 2011; Potency, µM (series often up to 114 µM), for inactives: at the top dose activity change, negative = inhibition, usual class: inhibitors; 4.4% of 390,000 active; AlphaScreen JMJD2A-Tudor / H3K4me3 peptide binding; Lysine-specific demethylase 4A (Homo sapiens), O75164; also: % is scaled to controls: 0 for no effect and ±100 for the full control effect; nearly all actives have a fitted effect of over 50% in size
HP1b chromo inh – HTS for Inhibitors of HP1-beta Chromodomain Interactions with Methylated Histone Tails | Chromobox protein homolog 1 (Homo sapiens), P83916 | AlphaScreen HP1-beta / biotin-H3K9me3 peptide binding | Potency, µM (titrated, usually from 114 µM), without a hit: at the top dose activity change, negative = inhibition, most hits filed as inhibitors | 0.56% of 390,000 active | AID 540317, 2011; also: nearly all actives have a fitted effect of over 70% in size
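Compound inhibition of the preformed complex between 50 nM HP1-beta and 50 nM biotinylated H3K9me3 peptide was read by AlphaScreen. Buffer was PBS pH 7.4 with 0.01% Tween-20. Incubations ran 30 min at room temperature, with 10 ug/mL donor/acceptor beads.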
* marks the source's active call; other numbers are inactive results; [ ] = remark or other dose. Only some compounds are listed: those with a hit (about 6.9% of all), similar ones and a draw of the others. Calls follow the shape of the dose curve; as a rule, active = well fitted curve in the direction sought with a large enough effect; inconclusive = small, poorly fitted or top-dose-only effect, or another doubt; inactive = no such curve, though single readings can be large; an effect the other way counts as inactive or inconclusive. Potency is read from the fitted curve at half-maximal effect.

What do the screens show for `CC(C)c1ccc(S(=O)(=O)/N=C2/C=CC(=O)c3ccccc32)cc1`?
BAZ2B inh: 7.9µM*

What do the screens show for `COc1ccc2cc(C(=O)N/N=C/c3sc4ccccc4c3O)ccc2c1`?
VDR inh: -18%; BAZ2B inh: inconclusive; PLK1 PBD inh: -2%; L3MBTL1 block: -10%; JMJD2A Tudor: inconclusive; HP1b chromo inh: inconclusive

What do the screens show for `CC12CCCC[C@@H]1CCC1C2CCC2(C)C1CC[C@@]2(O)CNCCO` (stereo partly drawn)?
VDR inh: -5%; BAZ2B inh: -12%; PLK1 PBD inh: -3%; JMJD2A Tudor: -22%; HP1b chromo inh: 20%

Results for Cc1cccc2nc(-c3ccccc3)nc(N[C@@H](CO)c3ccccc3)c12 ?
VDR inh: -15%; BAZ2B inh: -20%; PLK1 PBD inh: 5%; L3MBTL1 block: 6%; JMJD2A Tudor: -10%; HP1b chromo inh: 17%

How did COc1ccc(CNC(=O)CCNC(=O)N2CCn3c2nc2ccccc23)cc1 do in these assays?
VDR inh: -20%; BAZ2B inh: -17%[57.1 µM]; PLK1 PBD inh: 24µM*; JMJD2A Tudor: 40µM*; HP1b chromo inh: 34%

Results for CN(C)c1ccc(CNc2nc(-c3ccco3)nn2C(=O)c2cccc([N+](=O)[O-])c2)cc1 ?
VDR inh: 11%; BAZ2B inh: 35µM*; JMJD2A Tudor: 45µM*; HP1b chromo inh: inconclusive

How did CCOc1ccc(NC(=O)c2ccc(-c3cccc(Cl)c3C)o2)cc1 do in these assays?
VDR inh: -6%; BAZ2B inh: 0%; JMJD2A Tudor: -18%; HP1b chromo inh: 12%

Results for COc1ccc(N2CCN(C(=O)CN(c3ccccc3)S(=O)(=O)c3ccc(OC)cc3)CC2)cc1 ?
VDR inh: 7%; BAZ2B inh: inconclusive; PLK1 PBD inh: -8%; JMJD2A Tudor: 56µM*; HP1b chromo inh: inconclusive

What do the screens show for `CCNc1ncc2nc(-c3ccc(OC)cc3)c(=O)n(Cc3cccs3)c2n1`?
VDR inh: -11%

How did O=C(NCc1ccccc1)c1ccc(CSc2nc3cccnc3n2Cc2cccc(F)c2)cc1 do in these assays?
VDR inh: 17%; BAZ2B inh: -2%; JMJD2A Tudor: -7%; HP1b chromo inh: 30%

Results for CC(=O)N1c2ccc(S(=O)(=O)N3CCCC3)cc2CC1C(=O)Nc1cc(C)cc(C)c1 (stereo not drawn) ?
VDR inh: 14%; BAZ2B inh: -5%; PLK1 PBD inh: 10%; JMJD2A Tudor: -12%; HP1b chromo inh: 9%

How did Brc1ccc(-c2ccc(CNCCSc3nnnn3-c3ccccc3)o2)cc1 do in these assays?
VDR inh: 0%; BAZ2B inh: 20µM*; JMJD2A Tudor: -35%; HP1b chromo inh: 8%

How did Cc1cccc(C(=O)Nc2ccc(N3CC=C(c4ccccc4C)CC3)c(C(=O)O)c2)c1 do in these assays?
VDR inh: 6%; BAZ2B inh: 45µM*; JMJD2A Tudor: inconclusive; HP1b chromo inh: -7%

What do the screens show for `COC(=O)c1ccc(OCC2c3cc(OC)c(OC)cc3CCN2C(=O)Cc2ccc(OC)cc2)cc1` (stereo not drawn)?
VDR inh: 13%; BAZ2B inh: -21%; JMJD2A Tudor: -28%; HP1b chromo inh: 51%

Results for COc1ccc(CN=Cc2[nH]c3ccc(Br)c(Cl)c3c2O)cc1 ?
VDR inh: inconclusive; BAZ2B inh: 45µM*; PLK1 PBD inh: inconclusive; L3MBTL1 block: -9%; JMJD2A Tudor: inconclusive; HP1b chromo inh: inconclusive

What do the screens show for `Cc1ccc(OCCCCN2CCCCC2)c(C)c1`?
VDR inh: -27%; BAZ2B inh: 0%; PLK1 PBD inh: -4%; L3MBTL1 block: -1%; JMJD2A Tudor: -9%; HP1b chromo inh: 36%

How did Cc1ccc(S(=O)(=O)NCc2cn3c(C)csc3n2)cc1 do in these assays?
VDR inh: inconclusive; BAZ2B inh: 2%; PLK1 PBD inh: -4%; JMJD2A Tudor: 4%; HP1b chromo inh: 24%

How did O=[N+]([O-])c1ccccc1NCCOc1ccccc1 do in these assays?
VDR inh: -18%; BAZ2B inh: 22µM*; PLK1 PBD inh: -8%; L3MBTL1 block: -30%; JMJD2A Tudor: inconclusive; HP1b chromo inh: -38%

What do the screens show for `O=C1C=CC(=O)c2c(O)c(N3CCN(CCO)CC3)c(Cl)c(O)c21`?
VDR inh: 8.9µM*; PLK1 PBD inh: 12µM*; JMJD2A Tudor: 50µM*; HP1b chromo inh: inconclusive

Results for CCSc1nnc(Cn2c(=O)sc3ccccc32)n1-c1ccccc1C ?
VDR inh: -4%; BAZ2B inh: 11%; PLK1 PBD inh: -3%; L3MBTL1 block: 9%; JMJD2A Tudor: -15%; HP1b chromo inh: 48%

Results for CCN(CC)S(=O)(=O)c1cccc(-c2n[nH]c(=S)n2/N=C/c2ccc(OC(F)F)cc2)c1 ?
VDR inh: -2%; BAZ2B inh: inconclusive; PLK1 PBD inh: inconclusive; L3MBTL1 block: -18%; JMJD2A Tudor: inconclusive; HP1b chromo inh: inconclusive

How did NC(=S)Nc1cccc(O)c1 do in these assays?
VDR inh: 1%; BAZ2B inh: -14%; PLK1 PBD inh: -5%; JMJD2A Tudor: -5%; HP1b chromo inh: 44%

What do the screens show for `Cc1ccc2[nH]c(O)c(N=Nc3ccccc3[N+](=O)[O-])c2c1`?
VDR inh: -3%; PLK1 PBD inh: -2%; JMJD2A Tudor: -22%; HP1b chromo inh: 12%

What do the screens show for `CN(C)c1ccc(N=C/C=C2\N(C)c3ccccc3C2(C)C)cc1`?
VDR inh: -4%; BAZ2B inh: 35µM*; PLK1 PBD inh: -4%; L3MBTL1 block: inconclusive; JMJD2A Tudor: -8%[11.4 µM]; HP1b chromo inh: 50µM*

Results for FC(F)Oc1ccc(NC(=S)Nn2cnnc2)cc1 ?
VDR inh: inconclusive; BAZ2B inh: -9%; PLK1 PBD inh: 6.7µM*; JMJD2A Tudor: inconclusive; HP1b chromo inh: -27%

Results for CC1CCCN(CCOc2ccc(Br)cc2)C1 (stereo not drawn) ?
VDR inh: -21%; BAZ2B inh: inconclusive; PLK1 PBD inh: -1%; L3MBTL1 block: 1%; JMJD2A Tudor: 20µM*; HP1b chromo inh: -37%

Assay outcomes deposited in PubChem BioAssay by National Center for Advancing Translational Sciences (NCATS).
